# Source: a collection of fitness landscapes (doi:10.1126/science.1257360)
# The full ranking holds about 140,000 sequences; the median of “enrichment ratio after two sorts for PhoP signalling” is about 0, and the highest 2% start at about 11. The sample as a whole holds a higher share of the highest values than the screen did.
# B1: PhoQ; a variant is named by its letters at X, in order, P23837 (parent)
# chain: MKKLLRLFFPLSLRVRFLLATAAVVLVLSLAYGMVALIGYSVSFDKTTFRLLRGESNLFYTLAKWENNKLHVELPENIDKQSPTMTLIYDENGQLLWAQRDVPWLMKMIQPDWLKSNGFHEIEADVNDTSLLLSGDHSIQQQLQEVREDDDDAEMTHSVAVNVYPATSRMPKLTIVVVDTIPVELKSSYMVWSWFIYVLSANLLLVIPLLWVAAWWSLRPIEALAKEVRELEEHNRELLNPATTRELTSLVRNLNRLLKSERERYDKYRTTLTDLTHSLKTPLXXLQXXLRSLRSEKMSVSDAEPVMLEQISRISQQIGYYLHRASMRGGTLLSRELHPVAPLLDNLTSALNKVYQRKGVNISLDISPEISFVGEQNDFVEVMGNVLDNACKYCLEFVEISARQTDEHLYIVVEDDGPGIPLSKREVIFDRGQRVDTLRPGQGVGLAVAREITEQYEGKIVAGESMLGGARMEVIFGRQHSAPKDE
# Variants of: B1
# Assay: enrichment ratio after two sorts for PhoP signalling (ratio (wild type AVST 3.29)); higher = more functional
# Settings: with PhoP (E. coli)
row,Variant,enrichment ratio
1,RYVN,≤ 0.25
2,RYKH,≤ 0.25
3,MFLN,≤ 0.25
4,RRDC,≤ 0.25
5,MLNF,≤ 0.25
6,FVAS,≤ 0.25
7,SHAN,≤ 0.25
8,KCMT,≤ 0.25
9,NHAN,≤ 0.25
10,TVMT,12.2
11,TVAS,14.3
12,PVMT,≤ 0.25
13,NVAS,≤ 0.25
14,THAN,13.2
15,PEFN,≤ 0.25
16,PTTH,1.43
17,DIRA,≤ 0.25
18,HQWG,≤ 0.25
19,AGSK,0.857
20,ANSS,12.7
21,ADSS,≤ 0.25
22,ANSR,≤ 0.25
23,AHSS,≤ 0.25
24,AQSS,11.7
25,NGSS,≤ 0.25
26,AGSS,11.2

row,Variant,enrichment ratio
1,AKSS,8.3
2,LTKW,≤ 0.25
3,FSPG,≤ 0.25
4,VPLL,≤ 0.25
5,NLEV,≤ 0.25
6,EVYR,≤ 0.25
7,QKGY,≤ 0.25
8,QGYC,13.7
9,TAYC,11.3
10,KAYC,≤ 0.25
11,NGYC,≤ 0.25
12,RGYC,≤ 0.25
13,TGYC,13.2
14,QTYC,0.887
15,FFYC,≤ 0.25
16,YAYC,≤ 0.25
17,KTHY,≤ 0.25
18,GMIR,1.56
19,TGTT,11.2
20,NPLD,≤ 0.25
21,SLDR,≤ 0.25
22,TAGG,3.74
23,VTSS,≤ 0.25
24,YGPF,≤ 0.25
25,MAMI,8.98
26,WIML,≤ 0.25

row,Variant,enrichment ratio
1,QEML,≤ 0.25
2,TTML,28.8
3,AEML,14.4
4,AGML,16.1
5,YWML,≤ 0.25
6,APML,≤ 0.25
7,ANML,13
8,PNML,≤ 0.25
9,NIML,6.63
10,NEML,0.665
11,HMSC,≤ 0.25
12,RRES,≤ 0.25
13,YPTI,≤ 0.25
14,IDRY,≤ 0.25
15,ACRL,≤ 0.25
16,THML,12.8
17,AQML,24.2
18,ACML,17.8
19,FDML,≤ 0.25
20,NHML,≤ 0.25
21,SQML,4.5
22,ADML,21.8
23,WQML,≤ 0.25
24,AKML,9.72
25,YHML,≤ 0.25
26,ACIL,10.3

row,Variant,enrichment ratio
1,LQYI,≤ 0.25
2,LLQA,≤ 0.25
3,YWKI,≤ 0.25
4,RIIT,≤ 0.25
5,VAHN,≤ 0.25
6,PEIM,≤ 0.25
7,VACQ,≤ 0.25
8,AWDP,≤ 0.25
9,AYET,≤ 0.25
10,GVGM,≤ 0.25
11,RTSP,≤ 0.25
12,PEMC,≤ 0.25
13,IARY,≤ 0.25
14,AHML,4.34
15,TQML,22.5
16,EQML,≤ 0.25
17,AIML,21.2
18,AYML,≤ 0.25
19,AAML,14.7
20,VHML,≤ 0.25
21,YAML,8.51
22,ATML,11.3
23,KKML,≤ 0.25
24,IAML,4.62
25,NQML,≤ 0.25
26,NGCN,≤ 0.25

row,Variant,enrichment ratio
1,YSQW,≤ 0.25
2,TCLD,≤ 0.25
3,PESS,≤ 0.25
4,GICM,38.3
5,GAAM,≤ 0.25
6,GACK,≤ 0.25
7,GECM,15.3
8,GICK,9.7
9,GGCM,9.15
10,RICM,≤ 0.25
11,GECK,≤ 0.25
12,GNCM,11.7
13,GACM,12.2
14,GTCM,5.28
15,GEWM,≤ 0.25
16,SFIL,≤ 0.25
17,GTSW,≤ 0.25
18,QVGM,0.458
19,TTQP,≤ 0.25
20,LWAS,≤ 0.25
21,DYTN,≤ 0.25
22,HRCM,≤ 0.25
23,KRCM,≤ 0.25
24,TRCM,12.4
25,GMCK,≤ 0.25
26,GMCM,22

row,Variant,enrichment ratio
1,KMCM,≤ 0.25
2,EYMP,≤ 0.25
3,MHHS,≤ 0.25
4,YVFC,≤ 0.25
5,GPTW,≤ 0.25
6,RAKA,≤ 0.25
7,AGTI,16.7
8,AGTK,≤ 0.25
9,AGTH,5.3
10,RGTI,≤ 0.25
11,TGTI,13.2
12,KSTI,≤ 0.25
13,QIMM,≤ 0.25
14,SDFW,≤ 0.25
15,QQHA,≤ 0.25
16,GQMD,≤ 0.25
17,YKAP,≤ 0.25
18,KLPM,≤ 0.25
19,FVPN,≤ 0.25
20,AKAA,4.65
21,AQAA,12.7
22,ATMN,≤ 0.25
23,IQAA,≤ 0.25
24,AQQN,≤ 0.25
25,ATAN,29.1
